This is an account of results in PubChem BioAssay (EPA / NIEHS).

The AC50 is the concentration at which the activity in the assay is half-maximal.

“And” between values parts separate entries of the source, which are not always exact repeats. Identical values can stand only once. A structure can be active in one record and inactive in another. The source made the active and inactive calls. The calls were made as follows: active = hit-call score of the fitted dose curve at least 0.9, where 1 is the maximum; inactive = score below 0.9.

A short description of this experiment: CCTE_Shafer_MEA_dev_spike_duration_mean: CCTE's Neural Network Formation Assay for Mean Spike Duration, Shafer Lab (AID 2284051).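 As to AC50: potency for a decrease in mean network spike duration versus DMSO.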 As to the method: CCTE_Shafer_MEA_dev assay is conducted using Axion Biosystems 48 well microelectrode array (MEA) plates and Maestro recording system. Each well of the MEA plate contains a grid of 16 microelectrodes embedded in the culture surface. Electrically active cells, such as neurons, can be cultured over the electrodes, and electrical activity in these cells can be recorded extracellularly. The spontaneous firing of neurons is captured from each electrode on a microsecond timescale providing both temporally and spatially precise data. […] The CCTE_Shafer_MEA_dev assay uses primary cultures of rat cortical neurons. Recordings are made on days post-plating 5, 7, 9 and 12. As these cultures mature over time, neural networks develop functional activity and form cohesive networks in which electrical activity can be highly coordinated. CCTE_Shafer_MEA_dev_spike_duration_mean is 1 of 19 assay components of the CCTE_Shafer_MEA_dev assay. It measures the average duration of network spikes (temporally-clustered groups of action potential firing across multiple electrodes) during a recording in a microelectrode array (MEA) using Axion Biosystems Maestro 768 channel amplifier with the AxIS adaptive spike detector. To collapse across multiple recordings made on days post-plating 5, 7, 9 and 12, the trapezoidal area-under-the-curve of the component is calculated.Data from the assay component CCTE_Shafer_MEA_dev_spike_duration_mean was analyzed into 1 assay endpoint. This assay endpoint, CCTE_Shafer_MEA_dev_spike_duration_mean, was analyzed in the negative analysis fitting direction relative to DMSO as the negative control and baseline of activity. Using a type of functional reporter, gain or loss-of-signal activity can be used to understand electrical activity.
On the day prior to culture, each well was coated thoroughly with 150 uL of 0.05% polyethyleneimine (PEI, Sigma Cat P3143) in 50 mM HEPES (Sigma Cat H7523) at a pH of 8. The plate was incubated at 37C for one hour. PEI was rinsed out with 500 uL of sterile water three times. Plates were stored at 4C until the day of culture. This culture was plated at a seeding density of 1.5 x 10^5 cells/well on a 48-well MEA plate, prepared as described above. Cells were administered via a 25 uL media/laminin ([…]; Sigma Cat L2020-1MG) drop directly onto the microelectrode array, as adding the cells with the laminin results in better attachment than pre-coating with laminin. After 2 hours, an additional 475 uL of cortical media was added and the cells returned to the incubator. Exposure starts at day 0 of plating and is continued over twelve days of network development until the experiment is terminated. Cells are fed with fresh medium on DIV 5 and 9, following the recordings on those days. The entire volume of media in the well is exchanged and any vehicle or compound treatment is renewed. Complete details are found in OP-NHEERL/ISTD/SBB/TJS/2015-03-r0 (available on request, email shafer.tim@epa.gov). Measurement of the electrical activity is non-invasive, and recordings can be made from the same plate over multiple different days of the culture. In cortical neurons, this allows for the measurement of extracellular action potentials over the period during which networks form in the MEA plate.
Take `CCSC(=O)N1CCCCCC1`: the outcome was inactive.

On to `CCN(CC)c1nc(C)cc(OP(=S)(OC)OC)n1`, for which the AC50 was 50 µM (active).

Regarding `C=C(C)CN(CC)c1c([N+](=O)[O-])cc(C(F)(F)F)cc1[N+](=O)[O-]`, the half-maximal activity concentration (AC50) is 13.2 µM (active).

Regarding `CC1(C)C(C=C(Cl)Cl)C1C(=O)OC(C#N)c1cccc(Oc2ccccc2)c1` (stereo not drawn), the call was inactive and the AC50 was 6.93 µM (active).

Consider `CCOC(=O)C(C)OC(=O)c1cc(Oc2ccc(C(F)(F)F)cc2Cl)ccc1[N+](=O)[O-]` (stereo not drawn), for which the call was inactive.

`CO/N=C(/C1=NOCCO1)c1ccccc1Oc1ncnc(Oc2ccccc2Cl)c1F`: the AC50 is 856 nM (active) and 904 nM (active).

Take `COP(=S)(OC)SCn1nnc2ccccc2c1=O`: the AC50 is 27.2 µM (active).

For `CCCN(CC)CC1COC2(CCC(C(C)(C)C)CC2)O1` (stereo not drawn), the AC50 was 0.275 µM (active).

On to `CN/C(=N\[N+](=O)[O-])NCc1cnc(Cl)s1`, for which the result was inactive.

On to `CS(=O)(=O)c1ccc(C(=O)C2C(=O)CCCC2=O)c([N+](=O)[O-])c1`, for which the result was inactive.

With `CCNC(=O)NC(=O)C(C#N)=NOC`, the molecule was classed as inactive.

As for `CNC(=O)Oc1cccc2ccccc12`, the result was inactive.

Take `COP(=S)(OC)Oc1ccc([N+](=O)[O-])c(C)c1`: the call was inactive.

For the molecule `CC1(C)C(C(=O)OC(C#N)c2cccc(Oc3ccccc3)c2)C1(C)C` (stereo not drawn), the concentration at half-maximal activity (AC50) was 16.2 µM (active).

Take `N#CN=C1SCCN1Cc1ccc(Cl)nc1`: the result was inactive.

In the case of `COC(=O)N(C(=O)N1CO[C@@]2(C(=O)OC)Cc3cc(Cl)ccc3C2=N1)c1ccc(OC(F)(F)F)cc1`, the concentration at half-maximal activity (AC50) is 15 µM (active).

In the case of `Cc1c(COC(=O)[C@@H]2[C@H](/C=C(\Cl)C(F)(F)F)C2(C)C)cccc1-c1ccccc1`, the AC50 was 2.33 µM (active) and 2.32 µM (active).

Take `COP(=O)(OC)O/C(C)=C/C(=O)N(C)C`: the call was inactive.

On to `CC(C)(C)C(=O)C(Oc1ccc(Cl)cc1)n1cncn1` (stereo not drawn), for which the AC50 was 40.2 µM (active).

As to `CCOP(=O)(OCC)Oc1nc(Cl)c(Cl)cc1Cl`, the half-maximal activity concentration (AC50) was 5.13 µM (active) and 2.98 µM (active); the molecule was classed as inactive.

`O=C1C2CC=CCC2C(=O)N1SC(Cl)(Cl)Cl` (stereo not drawn): the molecule was called inactive and the AC50 was 9.85 µM (active).

In the case of `CC(C)=CC1C(C(=O)OCc2coc(Cc3ccccc3)c2)C1(C)C` (stereo not drawn), the molecule was called inactive.

On to `CS(=O)(=O)c1cc(C(F)(F)F)ccc1C(=O)c1cnoc1C1CC1`, for which the call was inactive.

Turning to `O=C(Nc1ccccc1-c1ccc(Cl)cc1)c1cccnc1Cl`, the molecule was called inactive and the AC50 was 4.26 µM (active).
